Compound activity (PubChem)
Hits are enriched below; roughly 4.7% of the tested compounds scored in any of these assays.
tim10-1 inh – tim10-1 yeast growth inhibition. S. cerevisiae tim10-1 ts strain growth, BacTiter-Glo, 24 h. inhibition, % at 20 µM. 330,000 tested, 2.2% active. AID 463190;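 active means inhibition of at least 40%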;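 further: mutant grown at 25 °C; 0% = DMSO wells with yeast and 100% = wells holding no yeast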
tim23-1 inh – inhibits growth of tim23-1 mutant yeast; 330,000 tested, 1.3% active; S. cerevisiae tim23-1 growth, BacTiter-Glo luminescence, 24 h; inhibition, % at 20 µM;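 active means growth inhibition of the mutant yeast at or above 50%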;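 further: temperature-sensitive mutant grown at 25 °C; plate controls were DMSO-treated mutant yeast for no effect and medium wells lacking yeast for full effect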
TIM10 inh – growth inhibitors of TIM10 yeast strain; S. cerevisiae TIM10 strain growth, BacTiter-Glo luminescence, 24 h; inhibition, % at 10 µM; 330,000 tested, 1.4% active;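 active means inhibition of 40% or more at the single tested concentration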;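 further: wild-type TIM10 isogenic control strain grown at permissive 25 °C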
PfHsp90 yeast 2 – reduces growth (ATP signal) of yeast expressing P. falciparum Hsp90 | AID 504621 | 310,000 tested, 0.32% active | inhibition, % at 9.4 µM | S. cerevisiae expressing PfHsp90, BacTiter-Glo ATP, 48 h; yeast lacking PDR1 and PDR3 efflux regulators;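 active means every replicate shows inhibition above about 80%, whatever the replicate mean, limit read from the data; inconclusive means mean inhibition reaches the set limit but some replicate falls short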;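 further: 0% = DMSO neutral controls and 100% = 20 µM radicicol positive controls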
EBI2 antag – blocks human EBI2 receptor beta-arrestin signaling; inhibition, % at 5 µM; EBI2 beta-arrestin recruitment, luminescence, 7a,25-OHC stimulated; P32249; 360,000 tested, 0.81% active; AID 651636; in the data active means inhibition above about 38%;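 further: enzyme fragment complementation signal reports receptor beta-arrestin coupling in cells; 0% = agonist plus DMSO wells and 100% = wells without agonist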
Target sequence (P32249 whole entry, looked up, the tested form may be a part): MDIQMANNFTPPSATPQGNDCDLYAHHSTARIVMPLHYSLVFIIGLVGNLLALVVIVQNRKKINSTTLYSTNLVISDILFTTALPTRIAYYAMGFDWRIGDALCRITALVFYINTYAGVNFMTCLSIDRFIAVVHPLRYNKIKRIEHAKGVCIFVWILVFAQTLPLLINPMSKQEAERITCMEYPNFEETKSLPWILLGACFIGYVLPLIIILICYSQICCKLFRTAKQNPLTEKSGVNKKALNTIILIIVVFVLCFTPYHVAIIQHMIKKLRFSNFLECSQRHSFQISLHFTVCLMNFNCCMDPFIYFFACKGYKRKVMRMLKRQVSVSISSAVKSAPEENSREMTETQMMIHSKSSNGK
SKKanGAS inh – inhibitors of SKKanGAS S. pyogenes growth in kanamycin (SK-promoter or general growth effect); 300,000 tested, 1.3% active; BacTiter-Glo, 6 h; inhibition, % at 7.5 µM;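 active means mean replicate score, as percent of positive control median, at least 50; inconclusive means mean below 50 but one replicate at or above 50; inactive means mean and every replicate below 50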;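 further: strain carries kanamycin resistance gene driven by streptokinase promoter and grows in 40 µg/ml kanamycin; loss of luminescence reflects streptokinase promoter inhibition or plain growth inhibition; 0% = median of DMSO wells and 100% = positive control at its reference dose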
tim10-1 confirm – confirmation of tim10-1 mutant yeast growth inhibitors; shares compounds with tim10-1 inh; S. cerevisiae tim10-1 ts strain growth, BacTiter-Glo, 24 h; inhibition, % at 20 µM; 7,400 tested, 56% active;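 active means inhibition of yeast growth at or above a set limit in either of two repeat tests at 20 µM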;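 further: tim10-1 mutant grown at permissive 25 °C to find synthetic lethal compounds; 0% = DMSO yeast wells and 100% = medium wells without yeast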
* hit, by the source's call; ? = inconclusive; nt = no result given.

SMILES	tim10-1 inh	tim23-1 inh	TIM10 inh	PfHsp90 yeast 2	EBI2 antag	SKKanGAS inh	tim10-1 confirm
COc1ccc(CN2C(=O)C(CC(C)C)Nc3ncnc(N4CCN(c5ccccc5)CC4)c32)cc1 (centres undefined)	43*	35	26	-8	11	11	23
Cc1cccc(N2C(=O)CC(Sc3nc(C)cc(C)n3)C2=O)c1 (centres undefined)	33	3	-6	9	5	0	nt
Clc1ccc(-n2nnnc2-c2cnc3ccc(Cl)cc3c2-c2ccccc2)cc1	-24	38	1	6	-9	27	nt
Cc1ccc(C(=O)NCc2ccco2)cc1S(=O)(=O)Nc1cccc(Cl)c1	12	8	-1	12	-4	0	nt
COc1ccc2nc(C)cc(N3CCN(S(=O)(=O)c4ccccc4F)CC3)c2c1	40*	47	30	nt	16	nt	21
COC(=O)c1ccc(N2CCN(S(=O)(=O)c3ccccc3)CC2)c([N+](=O)[O-])c1	42*	30	3	-14	7	0	15
O=C(NC(=S)NNC(=O)c1ccccc1[N+](=O)[O-])c1ccc(Br)cc1	41*	49	36	13	0	63*	44*
CCOC(=O)C1(CCc2ccccc2)CCN(Cc2ccc(O)cc2)CC1	-1	11	0	-20	6	-6	nt
CC(C)[C@H](NC(=O)c1c(F)cccc1F)C(=O)OCC(=O)NNC(=O)c1ccccc1	nt	nt	nt	nt	10	nt	nt
Cc1ccc(-c2nc3cnccn3c2Nc2c(C)cccc2C)o1	60*	37	28	42	5	1	55*
O=C(NC(=S)Nc1ccc(N2CCOCC2)cc1)c1cccc(Cl)c1	41*	46	22	-1	8	-5	24
COc1ccc(-n2c(Cc3cccn3C)nnc2SCC(=O)Nc2cccc(NC(C)=O)c2)cc1	14	-15	19	-19	0	-1	nt
COc1cc(C)nc(N(C)S(=O)(=O)c2ccccc2Cl)n1	43*	23	25	-23	0	4	26
COc1ccccc1N(CC(=O)N1CCCCC1C)S(=O)(=O)c1ccc(Cl)cc1 (centres undefined)	nt	nt	nt	nt	-4	nt	nt
Cc1ccc2nc(NC(=O)C3CCN(S(=O)(=O)c4cccs4)CC3)sc2c1	42*	21	31	0	42	24	19
CC(=O)n1ccnc1	4	4	11	16	-3	-4	nt
COc1cccc(-c2nnc(SCN3C(=O)c4ccccc4C3=O)n2C)c1	42*	32	35	13	4	0	33*
FC(F)(F)c1cnc(Oc2cccc3ccccc23)c(Cl)c1	15	17	6	8	-6	-3	nt
CCC(=O)NC(=S)Nc1cccc(NC(=O)c2ccccc2Cl)c1	45*	47	30	0	-8	6	23
CCN(CC)CCN(C(=O)c1ccc2c(c1)CCCC2)c1nc2ccc(OC)cc2s1	52*	34	22	26	20	-1	36*
Cc1ccc(C(C)(C)C)cc1S(=O)(=O)Nc1nc2ccccc2nc1Cl	41*	44	18	-15	-8	21	40*
Cc1cccc(C)c1NC(=O)CNC(=O)c1cn(-c2ccccc2)nc1-c1ccccc1	-3	3	-6	31	10	18	nt
CN1CCN(c2ccccc2NC(=O)c2ccc(-c3cccc(Cl)c3)o2)CC1	60*	44	36	22	19	9	47*
CCSc1nnc(NC(NC(C)=O)(C(F)(F)F)C(F)(F)F)s1	16	9	5	5	-2	2	nt
O=C(/C=C/c1ccncc1)c1ccc2c(c1)OCCO2	46*	25	32	10	6	-6	38*
CCOc1ccc(-c2nc(N)nc(C)c2-c2ccc(OC)c(OC)c2)c(O)c1	8	13	3	1	32	nt	nt
Cc1ccc(OCC(=O)O/N=C(\N)Cc2ccc([N+](=O)[O-])cc2)cc1C	52*	29	16	2	-11	-8	53*
O=[N+]([O-])c1cccc(/C=C/c2nc[nH]c2[N+](=O)[O-])c1	-4	2	-17	0	2	-15	nt
COC(=O)c1ccc(/C=C2\N=C(SC)SC2=O)cc1	11	34	-31	-4	-15	3	nt
